The source of these data is PubChem BioAssay AID591 (National Center for Advancing Translational Sciences (NCATS), 2007).

Out of some 59,000 compounds screened, about 60 (0.1%) were called active. How the calls were made is not given here. Only a selection was taken, and actives are over-represented in it overall.

The experiment is described as follows: qHTS Assay for Spectroscopic Profiling in A488 Spectral Region. The note with it: compound autofluorescence; max dye equivalency: Compound Type: qHTS ECL - SigmaAldrich, active compounds read high unless noted; outcome: dye equivalency, Compound Type: qHTS ECL - MLSMR unless noted. In a few lines:
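Intrinsic compound fluorescence is measured in 100 mM Tris buffer at pH 8.0 following 15 min incubation at room temperature. Intensities at 480 nm excitation/540 nm emission are calibrated to an on-plate A488 concentration series, giving dye-equivalent concentrations.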
As to `NC(=O)CSC1=Nc2ccccc2C2=NC(CCC(=O)NCc3ccc(F)cc3)C(=O)N12` (stereo unspecified), the outcome was “inactive [dye equivalency, Compound Type: qHTS ECL - DPISMR]”.

Regarding `CCCc1cc(=O)[nH]c(SCc2ccc(C#N)cc2)n1`, the outcome was “inactive [dye equivalency, Compound Type: qHTS ECL - DPISMR]”.

For `COc1ccc(-n2c(=O)c(C)nc3cnc(N4CCOCC4)nc32)cc1`, the outcome was “inactive [dye equivalency, Compound Type: qHTS ECL - Pharmacopeia]”.

`c1ccc(-n2ncc3c2ncn2c(C4CCCCC4)nnc32)cc1`: the outcome was “inactive [dye equivalency, Compound Type: qHTS ECL - DPISMR]”.

Consider `CN(C)C(=O)c1ccc(-c2cncnc2NC2CCNCC2)cc1`, for which the outcome is “inactive [dye equivalency, Compound Type: qHTS ECL - Pharmacopeia]”.

Consider `CS(=O)(=O)N(CC(=O)NCc1ccco1)c1ccc2c(c1)OCO2`, for which the outcome was “inactive [dye equivalency, Compound Type: qHTS ECL - DPISMR]”.

As to `COc1cc([C@H]2c3cc4c(cc3[C@@H](O[C@@H]3O[C@H]5CO[C@@H](C)O[C@]5(O)C[C@H]3O)[C@@H]3COC(=O)[C@H]23)OCO4)cc(OC)c1O`, the outcome is “inactive [dye equivalency, Compound Type: qHTS ECL - SigmaAldrich]”.

With `COc1ccc(OC)c(CN2C(=O)CCC2(C)C(=O)NC2CCCCCC2)c1` (stereo unspecified), the outcome was inactive.

Consider `CCNC(=O)CN(c1ccc(C)cc1)S(=O)(=O)c1ccc(SC)cc1`, for which the result was inactive.

With `Cc1ccc(NC2=NC(c3ccccc3)n3c(nc(C)cc3=O)N2)cc1` (stereo unspecified), the outcome is “inactive [dye equivalency, Compound Type: qHTS ECL - DPISMR]”.

Consider `CCN(Cc1nc2ccccc2c(=O)[nH]1)Cc1cc(=O)oc2cc(C)c(C)cc12`, for which the result was inactive.

As for `CCNC(=O)CCc1nc(-c2ccc(C(C)(C)C)cc2)no1`, the outcome was “inactive [dye equivalency, Compound Type: qHTS ECL - DPISMR]”.

In the case of `COc1ccc(NC(=O)N2CC3(CCN(C(C)=O)CC3)C2)cc1`, the outcome is “inactive [dye equivalency, Compound Type: qHTS ECL - Pharmacopeia]”.

Take `COc1ccc(C(=O)N2CCC[C@@]3(CCN(C(=O)NC(C)C)C3)C2)cc1`: the outcome was “inactive [dye equivalency, Compound Type: qHTS ECL - Pharmacopeia]”.

With `O=c1c(-c2ccc(F)cc2)nc2cnc(N3CCOCC3)nc2n1-c1ccccc1`, the outcome is “inactive [dye equivalency, Compound Type: qHTS ECL - Pharmacopeia]”.

With `CC[C@H](c1ccccc1)c1cc(C(C)(C)C)cc(C(C)(C)C)c1O`, the outcome is “inactive [dye equivalency, Compound Type: qHTS ECL - NCI]”.

Take `CCCCOc1ccc(NC(=O)CSCC(=O)OCC)cc1`: the result was inactive.

On to `O=c1c(CCc2ccccc2)nc2cnc(N3CCNCC3)nc2n1Cc1cccs1`, for which the outcome was “inactive [dye equivalency, Compound Type: qHTS ECL - Pharmacopeia]”.

`CCOC(=O)C1(Cc2ccc(O)cc2)NC(c2ccccc2F)C2C(=O)N(C)C(=O)C21` (stereo unspecified): the outcome was inactive.

As for `O=C(CN1CCN(c2ncc(C(F)(F)F)cc2Cl)CC1)Nc1ccc2c(c1)OCO2`, the result was inactive.

As to `CCOc1ccc(N=NS(=O)(=O)O)cc1`, the outcome was “inactive [dye equivalency, Compound Type: qHTS ECL - NCI]”.

Regarding `COc1ccc(-c2nc3cnc(Oc4ccccc4)nc3n(Cc3cccs3)c2=O)cc1`, the outcome was “inactive [dye equivalency, Compound Type: qHTS ECL - Pharmacopeia]”.

Regarding `c1n[nH]c(NCc2ccc3c(c2)OCO3)n1`, the result was inactive.

Consider `COC(=O)[C@H](Cc1ccccc1)NC(=O)Nc1ccc(S(N)(=O)=O)cc1`, for which the outcome was “inactive [dye equivalency, Compound Type: qHTS ECL - DPISMR]”.

In the case of `COc1ccccc1CNc1ncncc1-c1cccc(NS(C)(=O)=O)c1`, the outcome was “inactive [dye equivalency, Compound Type: qHTS ECL - Pharmacopeia]”.

Take `CCOc1ccc(NC(=O)Nc2ccc(N(C)C(C)=O)cc2)cc1`: the outcome is “inactive [dye equivalency, Compound Type: qHTS ECL - DPISMR]”.

For the compound `COc1ccc(OC)c2c(N)c(C#N)c(C(F)(F)C(F)(F)F)nc12`, the outcome was inactive.

For the compound `CS(=O)(=O)c1ccc2nc(NC(=O)CN3CCCCCC3)sc2c1`, the outcome was inactive.

Take `O=C(Cn1c(-c2ccccn2)nc2ccccc21)NCCN1CCOCC1`: the outcome was “inactive [dye equivalency, Compound Type: qHTS ECL - DPISMR]”.

On to `CCOC(=O)N1CCC(C(N)=O)CC1`, for which the result was inactive.

Turning to `CN1[C@H]2CC(OC(=O)[C@@H](CO)c3ccccc3)C[C@H]1[C@H]1O[C@H]12` (stereo partly specified), the outcome is “inactive [dye equivalency, Compound Type: qHTS ECL - Prestwick]”.
